Laboratory results: PubChem BioAssay AID1963316 (National Center for Advancing Translational Sciences (NCATS), 2024)
Inconclusive results are not listed. Calls of active or inactive are those of the source. Calls follow the shape of the full dose curve.

What follows are molecules tested against Tyrosine-protein kinase ABL1 (Homo sapiens) (UniProt P00519) (assay: ABL1 kinase (ABL1-N-HiBiT) SDR gain of signal screen - plus ATP). Conditions: purified ABL1-N-HiBiT enzyme, HiBiT luminescence with 50 uM ATP, 30 min; series mostly up to 57.5 µM; signal gain, positive = increase: at the top concentration.
Excerpt: National Center for Advancing Translational Sciences (NCATS),
National Institute of Health (NIH), Maryland
Discovery and optimization of novel protein-binding ligands underlies many of the methods and applications of biology, drug discovery, clinical diagnostics, and environmental toxicology. Assays for detecting the interaction of, for example, a molecule with a macromolecular target also referred to here as the target of interest (TOI) is dependent on a compatible output technology. Depending on the nature and knowledge surrounding the TOI, whether a receptor, enzyme, regulatory subunit or scaffold, or a sequence-defined nucleic acid folded into a complex tertiary structure, assay strategies can vary widely.
Here we exploit ligand-biased changes in the structural dynamics of the target protein to control reporter alpha complementation allowing a non-competitive, non-functional, non-separation measure of ligand-target interaction.
Secondly, we show the specificity and sensitivity of the SDR for the Abelson tyrosine kinase (ABL1) compared to the serine/threonine protein kinase A, using an enriched chemical library of 128 compounds selected, in part, for activity annotated with ABL1 kinase activity using the Pharos database (3).
(1) A. S. Dixon et al., NanoLuc Complementation Reporter Optimized for Accurate Measurement of Protein Interactions in Cells. ACS Chem Biol 11, 400-408 (2016).
Chemistry & Biology, 19, 1060 - 1072 (2012).
(3) K. J. Kelleher et al., Pharos 2023: an integrated resource for the understudied human proteome. Nucleic Acids Res 51, D1405-D1416 (2023).
PROTOCOL TABLE (as described by Inglese J, Shamu CE and Guy RK. 2007)
SEQUENCE No. (e.g., 1, 2, 3, etc.); […] (e.g., C. elegans, Compounds, Incubation, Read, etc.); VALUE and DESCRIPTION.
1. Reagent. Dispense 4 uL ABL1-N-HiBiT enzyme per well at a final enzyme concentration of 10 nM in buffer with 50 uM ATP (SDR assay) into columns 2-48 of four replicate Greiner 1536-well white, solid bottom high base, medium plates per assay. Dispense respective buffer without enzyme at 4 uL/well in column 1 of assay plates using BioRaptr 2.
2. Compounds. Library compounds added at 23 nL/well by pin transfer. DMSO neutral control and imatinib positive control added at 25 nL/well, transfer by Mosquito dispenser.
3. Incubation. Incubate enzyme and compounds at room temperature for 30 min, protected from light.
4. Reagent. (SDR assay) Add 3 uL/well of Nano-Glo HiBiT reagent (Promega) to assay plates with ATP.
5. Incubation. (SDR assay) Incubate enzyme solution and HiBiT reagent at room temperature for 10 min, protect from light.
6. Detector. (SDR assay) Luminescence measured using CCD-based camera (ViewLux) with settings as follows: Exposure, 1 sec; Gain, High; Speed, Slow; Binning, 2X.
Inglese J, Shamu CE and Guy RK, Reporting data from high throughput screening of small molecule libraries, Nature Chemical Biology, 2007, 3(8): 438-441. doi.org/10.1038/nchembio0807-438.

Sequence of Tyrosine-protein kinase ABL1 (Homo sapiens) (P00519 whole entry, looked up): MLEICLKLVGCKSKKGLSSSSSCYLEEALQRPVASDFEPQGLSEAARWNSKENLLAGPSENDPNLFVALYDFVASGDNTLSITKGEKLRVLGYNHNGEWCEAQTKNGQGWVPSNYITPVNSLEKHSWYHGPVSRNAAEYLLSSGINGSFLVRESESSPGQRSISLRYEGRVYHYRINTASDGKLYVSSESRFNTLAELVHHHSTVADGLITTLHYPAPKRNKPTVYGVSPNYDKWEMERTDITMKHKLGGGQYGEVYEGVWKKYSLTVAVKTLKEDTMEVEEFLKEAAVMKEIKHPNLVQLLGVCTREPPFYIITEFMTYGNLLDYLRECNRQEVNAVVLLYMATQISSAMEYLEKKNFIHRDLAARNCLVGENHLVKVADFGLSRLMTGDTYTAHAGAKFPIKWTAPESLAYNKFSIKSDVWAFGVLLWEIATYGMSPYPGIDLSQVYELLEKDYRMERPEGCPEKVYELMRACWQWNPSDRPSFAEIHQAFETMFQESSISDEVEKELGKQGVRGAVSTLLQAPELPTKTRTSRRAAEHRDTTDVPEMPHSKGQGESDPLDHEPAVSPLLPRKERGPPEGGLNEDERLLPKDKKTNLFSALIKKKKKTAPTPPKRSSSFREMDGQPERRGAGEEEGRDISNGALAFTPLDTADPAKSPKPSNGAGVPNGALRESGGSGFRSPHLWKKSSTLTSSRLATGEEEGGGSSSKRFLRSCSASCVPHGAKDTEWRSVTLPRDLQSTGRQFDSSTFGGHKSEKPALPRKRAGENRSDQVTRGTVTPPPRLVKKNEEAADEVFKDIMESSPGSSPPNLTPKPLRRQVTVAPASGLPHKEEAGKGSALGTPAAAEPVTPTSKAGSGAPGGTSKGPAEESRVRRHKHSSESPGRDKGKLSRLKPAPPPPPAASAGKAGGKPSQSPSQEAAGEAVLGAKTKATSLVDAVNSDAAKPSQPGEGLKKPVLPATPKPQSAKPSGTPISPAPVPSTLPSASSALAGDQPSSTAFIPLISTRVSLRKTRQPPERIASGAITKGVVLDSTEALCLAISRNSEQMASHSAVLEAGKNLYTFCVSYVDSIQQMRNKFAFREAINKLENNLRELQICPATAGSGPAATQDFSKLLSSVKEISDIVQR

Compound	signal gain, positive = increase
O=[N+]([O-])O[C@H]1CO[C@H]2[C@@H]1OC[C@H]2O[N+](=O)[O-]	2.28% (inactive)
C/C(O)=C(\C#N)C(=O)Nc1cc(Br)ccc1Br	-66.9% (inactive)
O=C(NCCCNc1nc(Nc2ccc(N3CCOCC3)cc2)ncc1C1CC1)C1CCC1	8.48% (inactive)
N#Cc1cn([C@@H]2O[C@H](CO)[C@H](O)[C@@H]2O)c2ncnc(N)c12	16.4% (inactive)
Cc1[nH]nc2ccc(-c3cncc(OC[C@@H](N)Cc4c[nH]c5ccccc45)c3)cc12	-0.858% (inactive)
CCNC(=O)C[C@@H]1N=C(c2ccc(Cl)cc2)c2cc(OC)ccc2-n2c(C)nnc21	-4.29% (inactive)
